Screening results from PubChem.
Shown are actives, neighbours in structure and some others; about 2.9% of the full set was active somewhere.
Mtb FBA inh = Mtb FBA enzyme inhibitors, primary screen, biochemical, fluorescence, strain H37Rv; purified M. tuberculosis FBA, fluorescence read-out; inhibition, % at 1 µM; Fructose-bisphosphate aldolase (Mycobacterium tuberculosis (strain ATCC 25618 / H37Rv)), …; 360,000 compounds, 2.3% hits; AID 588726, 2011; in the data active = inhibition above about 27%;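 also: 0% = vehicle and 100% = reference inhibitor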
Target sequence (P9WQA3 whole entry, looked up): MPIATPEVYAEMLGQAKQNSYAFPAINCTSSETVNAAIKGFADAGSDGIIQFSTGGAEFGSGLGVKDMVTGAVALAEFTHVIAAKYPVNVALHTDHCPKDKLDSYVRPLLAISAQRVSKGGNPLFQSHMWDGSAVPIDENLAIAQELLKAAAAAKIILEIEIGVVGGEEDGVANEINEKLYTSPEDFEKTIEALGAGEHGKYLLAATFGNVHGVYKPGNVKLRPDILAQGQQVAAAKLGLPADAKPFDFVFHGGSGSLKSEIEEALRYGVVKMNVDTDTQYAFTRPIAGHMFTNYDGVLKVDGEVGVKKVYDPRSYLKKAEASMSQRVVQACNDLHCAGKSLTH
FadD28 FP inh = inhibitors of FadD28 bisubstrate probe binding, primary screen, biochemical, fluorescence polarization, single point; Mycobacterium tuberculosis FadD28 fatty-acid-AMP ligase; inhibition, % at 12.5 µM; 360,000 compounds, 0.22% hits; AID 588549, 2011; in the data active = inhibition above about 8.5%, passing the limit was not always enough; inconclusive = no clear call, values can overlap the other calls
Mtb hypoxia rep = PubChem AID 1159583; 300,000 compounds, 0.1% hits; fluorescence inhibition, % (test concentration not listed); M. tuberculosis hypoxia-regulated fluorescent reporter, fluorescence; in the data active = fluorescence inhibition mostly above about 23%, no sharp cut-off; inactive = mostly below about 17%
GDH-TPI inh = GDH-TPI coupling enzyme inhibitors, primary screen, artefact control for M. tuberculosis FBA inhibitor project, biochemical, absorbance, full deck; GDH-TPI coupled enzyme counterscreen, NADH absorbance; inhibition, % at 4.8 µM; 360,000 compounds, 1.2% hits; AID 588335, 2011; in the data active = inhibition above about 30%;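 also: 0% = DMSO wells and 100% = wells lacking the enzyme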
BioA inh = M. tuberculosis BioA enzyme inhibitors, primary screen, biochemical, plate reader, single point, HTS. purified M. tuberculosis BioA enzyme. 7,8-diaminopelargonic acid synthase BioA (Mycobacterium tuberculosis). inhibition, % at 9.99 µM. 360,000 compounds, 0.096% hits; in the data active = inhibition above about 40%; inconclusive = no clear call, values can overlap the other calls
An asterisk follows results filed as active; u = inconclusive; x = no result shown; + = active, no number; ! = repeats disagree.

SMILES	Mtb FBA inh	FadD28 FP inh	Mtb hypoxia rep	GDH-TPI inh	BioA inh
COc1ccc(OC)c(/C=N/NC(=O)CCCC(=O)Nc2cccc(Br)c2)c1	59.7*	-2.9	x	2.1	0.5
CCOc1ccc(C(=O)NN=Cc2ccccc2[N+](=O)[O-])cc1	x	x	2.2	x	x
O=C(C[C@H]1C=C[C@H](NC(=O)C2CCOCC2)[C@H](CO)O1)NCC1CC1	x	x	x	x	1.2
CC(C)C(=O)Nc1ccc(-c2nc3cccnc3o2)cc1	+	-1.6	16.8	34.6*	0.0
COc1ccc(NCC(=O)NN=Cc2cc([N+](=O)[O-])ccc2N2CCCC2)cc1	x	x	0.0	x	x
c1cn2cc(-c3ccc(CN4CCOCC4)cc3)ccc2n1	14.2	-0.7	x	4.9	21.0
Cc1cccc(-c2nsc(SCC(=O)Nc3cc(C)on3)n2)c1	1.0	-2.5	14.5	5.9	0.3
O=C1[C@@H]2[C@@H](CN3CN(c4ccccc4)N=C(c4ccccc4)[C@@]23c2ccccc2)C(=O)N1c1ccccc1	34.5*	-3.3	x	17.0	x
CCC(=O)Nc1c(OC(=O)CC)ccc2c(C)cc(=O)oc12	140.2*	-1.3	x	9.6	0.1
O=C(C=CNNC(=O)c1cccc(Br)c1)c1ccccc1	x	x	1.8	x	x
Cc1cc(-c2n[nH]c(=S)n2N=Cc2ccco2)n[nH]1	x	x	-1.4	x	x
COc1ccc(/C=C(/NC(=O)c2ccccc2)c2nc3ccccc3[nH]2)cc1OC	0.0	-4.5	x	41.6*	0.2
C[C@@H]1CCCCO[C@H](CN(C)C)[C@@H](C)CN([C@H](C)CO)C(=O)c2cc(NS(=O)(=O)c3ccc(F)cc3)ccc2O1	x	x	x	x	-0.8
CCOC(=O)CNC(=O)c1sc(NC(=O)/C=C/c2ccccc2)nc1C	5.0	-1.0	-1.7	32.5*	-0.8
COc1ccc(C2NC(=O)NC3=C2CCc2ccccc23)cc1 (stereo not given)	33.5*	1.9	x	10.9	4.5
COc1ccccc1/C=C(\NC(=O)c1ccc(OC)c(OC)c1)C(=O)Nc1cccc([N+](=O)[O-])c1	-0.3	-1.1	-4.4	32.4*	x
O=C(C[C@@H]1C[C@@H]2c3cc(NC(=O)C4CCC4)ccc3O[C@@H]2[C@@H](CO)O1)NC1CCCCC1	x	x	x	x	-1.8
CCNC(=O)C[C@@H]1CC[C@H]2[C@@H](COc3ccc(NC(=O)Nc4cccc(Cl)c4)cc3C(=O)N2C)O1	x	x	x	x	0.6
COc1ccc(NC(=O)Nc2cccc3c2O[C@H](CN(C)C(=O)NC(C)C)[C@@H](C)CN([C@@H](C)CO)C3=O)cc1	x	x	x	x	-1.2
Cc1ccc(S(=O)(=O)NCC[C@@H]2CC[C@@H](NC(=O)c3ccccn3)[C@H](CO)O2)cc1	x	x	x	x	-2.6
COc1ccc(C(=O)N/C(=C/c2cccs2)C(=O)NN)cc1OC	1.7	-0.7	-0.4	11.5	-3.8
CN1CCN(C(=O)C[C@@H]2C[C@@H]3c4cc(NC(=O)Nc5ccccc5F)ccc4O[C@@H]3[C@@H](CO)O2)CC1	x	x	x	x	2.9
CC(C)C1Nc2c(O)cc(Cl)c([N+](=O)[O-])c2C2C=CCC21 (stereo not given)	-6.0	24.9*	20.5	4.6	4.3
COc1ccc(NC(=O)Nc2cccc3c2O[C@H](CN(C)C(=O)Nc2ccccc2)[C@H](C)CN([C@H](C)CO)C3=O)cc1	x	x	x	x	-0.9
O=C(NCCN1CCOCC1)c1cc(-c2ccc(F)cc2)nc2ccccc12	9.7	-2.5	6.3	12.7	x
SMILES	Mtb FBA inh	FadD28 FP inh	Mtb hypoxia rep	GDH-TPI inh	BioA inh
O=C(Nc1ccccn1)c1ccc(Br)c(S(=O)(=O)N2CCCC2)c1	-2.3	0.2	4.6	4.5	2.6
ClCCN(CCCl)c1ccc(C=NNc2ncccn2)cc1	1.2	0.8	15.7	57.3*	-0.8
COc1ccc(/C=N/N=C2\SCC(=O)N2c2c(C)n(C)n(-c3ccccc3)c2=O)cc1OC	-2.1	-4.5	x	40.6*	x
COCC#Cc1cnc2c(c1)C(=O)N([C@@H](C)CO)C[C@@H](C)[C@H](CN(C)C(=O)c1ccc(F)cc1)O2	x	x	x	x	4.1
O=C(CSc1nc2ccccc2nc1N1CCOCC1)N1CCN(c2ccccc2)CC1	-1.1	-0.3	17.1*	16.6	-0.3
CCSc1nnc(NC(=O)[C@H](C)N2C(=O)C3CC=CCC3C2=O)s1 (stereo not given in full)	-0.3	-1.5	29.9*	-3.8	-2.9
Cc1ccc2cc3cc(C(=O)NCCCN4CCCC4)oc3nc2c1	127.2*	-6.6	8.0	38.5*	-0.7
COc1cc(C2NC(C(=O)O)Cc3c2[nH]c2ccccc32)cc(OC)c1OC (stereo not given)	9.2	0.5	-5.1	17.5	-0.7
CC(=O)c1ccc(-c2ccc(C(=O)NC3CC(C)(C)NC(C)(C)C3)o2)cc1	179.5*	0.2	-1.5	43.9*	31.3
CCc1ccc(C(C)=NNC(=O)c2c[nH]c3ccccc23)s1	x	x	6.5	x	x
C[C@H](CO)N1C[C@H](C)[C@H](CN(C)S(=O)(=O)c2cccs2)Oc2ccc(NC(=O)C3CCCCC3)cc2CC1=O	x	x	x	x	1.9
C[C@H]1CN([C@@H](C)CO)C(=O)c2cc(C3=CCCC3)cnc2O[C@@H]1CN(C)C(=O)Cc1ccncc1	x	x	x	x	1.7
C[C@@H]1CN([C@@H](C)CO)C(=O)c2cccc(NC(=O)c3cnccn3)c2O[C@@H]1CN(C)C(=O)Nc1ccc(F)cc1	x	x	x	x	1.2
O=C(NCC1CCCO1)c1ccc2c(c1)N(Cc1ccc(F)cc1)CCS2 (stereo not given)	119.1*	2.1	16.2	9.8	6.4
O=C(COc1ccc2ccc(=O)oc2c1)NC(Cc1ccc(Cl)cc1)C(=O)O (stereo not given)	18.1	-4.4	x	13.7	1.0
Nc1ncc([N+](=O)[O-])cc1Br	0.1	-1.7	5.4	51.9*	-2.5
O=c1c2c3nc4ccccc4nc3n(CC3CCCO3)c2ncn1CCc1ccccc1 (stereo not given)	25.0	-4.5	x	6.8	-0.9
CC(=O)Nc1cc2c3c(cccc3c1)-c1ccccc1-2	139.8*	-2.4	7.7	12.3	x
CCOC(=O)N1CCN(/C=C(\C#N)c2nc3ccccc3s2)CC1	1.4	-1.7	-6.1	34.6*	x
Cc1c(N2C(=O)CS/C2=N\N=C\c2ccc(Cl)cc2)c(=O)n(-c2ccccc2)n1C	0.9	-4.5	x	10.4	0.1
CCOC(=O)c1cc2c(=O)n3cccc(C)c3nc2n(CCCOC)c1=NC(=O)c1cccnc1	+	-3.7	0.5	19.5	0.9
CCc1cc(=O)oc2c3c(cc(OCC(=O)N[C@H](C(=O)O)[C@H](C)CC)c12)OC(C)(C)CC3	+	-0.2	2.0	16.7	-1.1
Cc1cccn2c(=O)c3cc(C#N)c(=N)n(CCN4CCOCC4)c3nc12	52.9*	0.0	2.4	-0.4	-1.6
